Assay outcomes (PubChem BioAssay)
ANO1 activ = activates or potentiates the mouse TMEM16A chloride channel; 0.3% of 340,000 active; Q8BHY3; HEK293 TMEM16A/YFP-H148Q/I152L, iodide quench fluorescence; active compounds read low; B-score at 10 µM;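 active = fluorescence-ratio B-score plate-corrected deviation score at least 3 library SD below zero, with starting fluorescence score within 5 deviations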;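 also: channel opened by trigger with iodide after compound preincubation; score built on the fluorescence ratio of max minus min over baseline; more negative score means more quench and so TMEM16A activation or potentiation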
Target sequence (Q8BHY3 whole entry, looked up): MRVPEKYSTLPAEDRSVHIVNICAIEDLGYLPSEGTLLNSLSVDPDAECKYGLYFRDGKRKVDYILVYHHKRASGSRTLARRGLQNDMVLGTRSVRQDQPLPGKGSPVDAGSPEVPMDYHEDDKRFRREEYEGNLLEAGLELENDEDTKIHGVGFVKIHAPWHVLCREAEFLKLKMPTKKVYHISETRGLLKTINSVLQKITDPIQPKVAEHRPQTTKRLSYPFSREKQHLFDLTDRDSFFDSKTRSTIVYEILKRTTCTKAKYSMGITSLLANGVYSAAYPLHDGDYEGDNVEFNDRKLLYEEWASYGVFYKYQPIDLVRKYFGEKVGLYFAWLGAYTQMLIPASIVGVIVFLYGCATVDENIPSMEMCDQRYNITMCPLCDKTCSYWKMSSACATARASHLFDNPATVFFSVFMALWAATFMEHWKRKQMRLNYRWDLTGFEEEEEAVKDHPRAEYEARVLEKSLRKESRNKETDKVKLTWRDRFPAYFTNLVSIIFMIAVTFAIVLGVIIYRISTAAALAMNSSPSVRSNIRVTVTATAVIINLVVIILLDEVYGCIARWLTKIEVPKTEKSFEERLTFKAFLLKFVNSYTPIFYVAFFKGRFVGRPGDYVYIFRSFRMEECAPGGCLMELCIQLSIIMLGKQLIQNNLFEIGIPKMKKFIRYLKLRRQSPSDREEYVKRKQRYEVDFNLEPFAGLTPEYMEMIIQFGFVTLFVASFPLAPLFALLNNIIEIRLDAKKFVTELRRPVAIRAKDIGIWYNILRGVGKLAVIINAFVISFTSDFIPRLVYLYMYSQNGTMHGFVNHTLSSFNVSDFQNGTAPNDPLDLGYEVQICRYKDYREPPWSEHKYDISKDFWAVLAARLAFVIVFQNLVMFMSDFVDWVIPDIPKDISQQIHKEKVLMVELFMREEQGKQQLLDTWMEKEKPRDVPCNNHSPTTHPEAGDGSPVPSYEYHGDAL
CHT PAM = human CHT allosteric activation; Q9GZV3; CHT-expressing cells, membrane potential dye, choline EC20; active compounds read high; LV-AA mutant CHT in HEK293 cells; B-score at 10 µM; 0.49% of 310,000 active;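 active = initial fluorescence not abnormally high and integrated response B-score, plate-corrected, over 3 SD above library mean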
TMEM16A inh = blocks the mouse calcium-activated chloride channel TMEM16A. normalized B-score (activity score, 25-100; higher = stronger inhibition) at 10 µM. HEK293 TMEM16A/YFP iodide influx fluorescence, ionomycin. AID 588511. 1.2% of 310,000 active;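 active = ratio plate-corrected score three or more library SD toward inhibition, starting fluorescence score within five deviations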;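 also: score derived from kinetic fluorescence span divided by baseline fluorescence per well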
CHT block = inhibitors of human choline transporter CHT; Q9GZV3; CHT-expressing cells, membrane potential dye, choline response; active compounds read low; B-score at 10 µM; 0.86% of 310,000 active;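 active = B-score over 3 SD under the library average, and starting fluorescence ratio not unusually high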;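 also: choline stimulus applied at its EC90 after an EC20 pre-addition; B-score computed on integrated fluorescence ratio after choline addition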
CHT activ conf = human CHT activation, confirmatory screen; shares compounds with CHT PAM; CHT-expressing cells, membrane potential dye fluorescence (FDSS); % of choline EC20–EC90 response window; HEK293 expressing CHT LV-AA mutant; choline added at its EC20; activation, % at 10 µM; 91% of 2,500 active; AID 504833;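 active = primary screen active, with duplicate mean activation above negative control mean plus 3 SD, cut at about 11% in these data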
HEK293 MP dye = activity in parental HEK293 cells lacking CHT; shares compounds with CHT PAM; membrane potential dye fluorescence (FDSS); measured after EC20 choline addition; ratio readout change at 10 µM, hits read low; 62% of 2,500 active; AID 623908;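 active = duplicate-averaged ratio beyond 3 SD from buffer wells, up or down, though filed actives are nearly all decreases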
Of the large screens only hits and unclear results are named; the others gave an inactive call (follow-up assays come after a bar, where shown). An excerpt weighted towards active compounds, which were near 2.4% of everything screened.

c1ccc2c(N3CCOCC3)nc(-c3ccncc3)nc2c1	CHT PAM 7.1 | CHT activ conf 82.5 | HEK293 MP dye -57.2
CSc1ccccc1NC(=O)c1ccc(Cl)s1	none
Cc1c(CCOC(=O)c2ccc([N+](=O)[O-])cc2)sc[n+]1CC(=O)c1ccccc1	CHT PAM 7.06 | CHT activ conf 58.1 | HEK293 MP dye -52.1
CC(=O)N1CCN(C(=O)c2cccc(S(=O)(=O)N3CCN(c4ccccc4)CC3)c2)CC1	none (no result: CHT PAM, TMEM16A inh, CHT block)
N#Cc1ccccc1OCC(=O)OCC(=O)N1CCCC1	none (no result: CHT PAM, TMEM16A inh, CHT block)
NC(N)=N/N=C/c1ccc(OCc2ccccc2Cl)cc1	none
CCN(CC)CCn1c(=N)n(CC(O)COc2ccccc2)c2ccccc21 (configuration not stated)	CHT PAM 7.25 | CHT activ conf 21.1 | HEK293 MP dye inactive
CCCCNC(=S)NNC(=O)c1cc(-c2cccnc2)nc2ccccc12	none
CCOc1ccc2c(c1)sc(N)[n+]2Cc1cc(C)cc2cccnc12	CHT PAM 11.2 | CHT activ conf 51.9 | HEK293 MP dye -33.6
COCCNC(=O)c1cc(-c2ccccc2)n(CC2CC(c3ccc(OC)cc3)=NO2)n1 (configuration not stated)	none
COc1ccc(C(=O)NC(=S)N(C)C2CCCCC2)cc1	none
C/C(=N\N=C(N)N)c1cccc([N+](=O)[O-])c1	CHT PAM 6.4 | CHT activ conf 27 | HEK293 MP dye -57
COc1ccccc1OCC(O)Cn1c(=N)n(Cc2ccccc2)c2ccccc21 (configuration not stated)	CHT PAM 9.55 | CHT activ conf 28.5 | HEK293 MP dye inactive
Cc1ccc(-c2noc(CSc3nnc(-c4ccncc4)n3-c3ccc(C)cc3)n2)cc1	none
Cc1cc(N2CCN(C)CC2)ccc1NC(=O)c1ccc(-c2ccc(Cl)cc2)o1	none | CHT activ conf inactive | HEK293 MP dye inactive
CCOC(=O)C1=C(CC)OC(N)=C(C#N)C1c1ccc(OC)c(OC)c1OC (configuration not stated)	none
Cc1nc2ccccc2c2c1CC(C)S2 (configuration not stated)	none | CHT activ conf 41.7 | HEK293 MP dye -52.7
Cc1ccc(OCC(O)Cn2c(=N)n(CCN3CCCCC3)c3ccccc32)cc1 (configuration not stated)	CHT PAM 9.58 | CHT activ conf 19.5 | HEK293 MP dye inactive
CCN1CCN(c2nc(NCCO)c3ccccc3n2)CC1	CHT PAM 8.9 | CHT activ conf 76 | HEK293 MP dye -79
Nc1ccc(N2CCCCC2)cc1N1CCCCC1	CHT PAM 7.9 | CHT activ conf 49 | HEK293 MP dye -32
O=C(C[n+]1cc(-c2ccc(Cl)cc2)n2c1CCCCC2)c1ccccc1	none
Cc1cc(NCCCO)n2nc(-c3cccs3)cc2n1	CHT PAM 8.1 | CHT activ conf 62 | HEK293 MP dye -56
CS(=O)(=O)N1CCC(C(=O)N2CCN(Cc3ccccc3)CC2)CC1	none
COC(=O)c1cc2c(ccn2-c2ccc(F)cc2)n1CC(C)C	TMEM16A inh 100 | CHT activ conf 24.2 | HEK293 MP dye inactive
c1ccc(CC(Cc2ccccc2)c2ccccn2)cc1	none (no result: CHT PAM, TMEM16A inh, CHT block)
CC(NC(=O)C1CCN(C(=O)Nc2ccccc2)CC1)c1ccccc1 (configuration not stated)	none | CHT activ conf inactive | HEK293 MP dye inactive
COc1ccc(CN2C(=O)c3ccccc3C(/C=N/OCc3ccc(Cl)cc3)C2=O)cc1 (configuration not stated)	none
Cc1cc(=O)oc2cc(NC(=O)c3cc([N+](=O)[O-])ccc3N3CCOCC3)ccc12	none
O=[N+]([O-])c1ccc(N/N=C/C=C/c2ccco2)cc1	CHT PAM 8.1 | CHT activ conf 12.3 | HEK293 MP dye inactive
COc1ccc(OC)c(C2C(C(=O)c3cc4ccccc4o3)=C(O)C(=O)N2c2cc(C)on2)c1 (configuration not stated)	none | CHT activ conf 10.6 | HEK293 MP dye inactive
c1ccc2c(N3CCCCC3)ncnc2c1	none
CCOC(=O)C[n+]1ccc2c([nH]c3ccccc32)c1C	none | CHT activ conf 50 | HEK293 MP dye -41
C[n+]1c2n(c3ccccc31)N=C(c1cc(C(C)(C)C)c(O)c(C(C)(C)C)c1)CS2	CHT PAM 39.5, TMEM16A inh 100 | CHT activ conf 66.2 | HEK293 MP dye -36
NC1=Nc2cccc3cccc1c23	none | CHT activ conf 45 | HEK293 MP dye -65
O=C1N=C(O)CN1/N=C/c1ccc(-c2ccc([N+](=O)[O-])cc2)o1	CHT PAM 7.6 | CHT activ conf 32 | HEK293 MP dye -32
Cc1ccc(C2N(c3ccc(Cl)c(Cl)c3)C(=O)C3CCCN32)o1 (configuration not stated)	none
CCOc1ccccc1/C=N/Nc1nc(C)cc(=O)[nH]1	none
COc1ccc(C(=O)N/N=C/c2ccccn2)cc1OC	CHT PAM 10 | CHT activ conf 54 | HEK293 MP dye -66
Cc1ccc(NC(=O)c2ccccc2NS(=O)(=O)c2ccc(Cl)s2)cc1	none
CCOC(=O)C1=C(C)S/C(=C\N(C)C)C1=O	CHT PAM 11.1 | CHT activ conf 61.2 | HEK293 MP dye -54.3
COc1ccc(OCC(O)Cn2c(=N)n(CCN3CCCCC3)c3ccccc32)cc1 (configuration not stated)	none
CC1CCCCC1NC(=O)NC(=O)COC(=O)c1cncc(Br)c1 (configuration not stated)	none (no result: CHT PAM, TMEM16A inh, CHT block)
CCOc1cc(/C=C/c2cccc[n+]2C)ccc1O	CHT PAM 6.92 | CHT activ conf 48.4 | HEK293 MP dye -31.4
CCn1c(NC(=O)/C=C/c2ccc(F)cc2)nc2ccccc21	none
COc1cnc(-c2ccccn2)nc1NC(C)C	CHT PAM 7.81 | CHT activ conf 26.8 | HEK293 MP dye -58.5
NC1=NC[C@H](Cc2ccccc2)N1CC1CCCCC1	none | CHT activ conf 32.0 | HEK293 MP dye inactive
COc1ccc(-n2nc(C(=O)NCC(=O)NCCCN3CC(C)CC(C)C3)c3ccccc3c2=O)cc1Cl (configuration not stated)	CHT PAM 7.7 | CHT activ conf 43 | HEK293 MP dye -47
CN1CC[n+]2cnc3ccccc3c21	CHT PAM 12 | CHT activ conf 79 | HEK293 MP dye -72
CCC(=O)Nc1ccccc1C(=O)OC(c1ccccc1)c1ccccc1	CHT PAM 7.34 | CHT activ conf 26.9 | HEK293 MP dye inactive
CN1CCN(c2nc(N3CCN(CCO)CC3)nc3ccccc23)CC1	CHT PAM 11 | CHT activ conf 37.0 | HEK293 MP dye -102
Cn1c(N)c(C(=O)COc2ccc(C#N)cc2)c(=O)n(C)c1=O	ANO1 activ -9.1 | CHT activ conf 38 | HEK293 MP dye -36
CCOC(=O)c1cnc2ccc(OC)cc2c1NCc1ccccc1	none
